From PubChem BioAssay
Records with an inconclusive call do not appear. The source made the active and inactive calls. Unless noted, no rule for the calls is given here.

What was measured:
[1] = yeast TOR pathway RPL19A-GFP modulators, primary screen, cell-based, S. cerevisiae, multiplex flow cytometry (AID 1862; in the data active = percent of DMSO control GFP below about 86%;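 also: lower values mimic rapamycin by blocking the RPL19A rise seen in DMSO cells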); settings: S. cerevisiae RPL19A-GFP strain, flow cytometry fluorescence, 3 h; at 10 µM; stronger effect = lower value
[2] = modulators of MEP2-GFP levels in yeast, primary screen, S. cerevisiae, multiplex flow cytometry (AID 1867;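 active = GFP response, as percent of the DMSO control, above the screen-wide mean plus 3 SD, about 139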;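 also: median GFP channel fluorescence of barcode-gated MEP2-GFP cells measured by flow cytometry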); settings: S. cerevisiae MEP2-GFP strain, 3 h, at 10 µM, stronger effect = higher value
[3] = modulators of CIT2-GFP expression in yeast, primary screen, S. cerevisiae, GFP fusion, multiplex flow cytometry (AID 1870;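 active = percent response above a set limit, the screen-wide mean plus 3 SD, cut at about 130% in these data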;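 also: barcoded CIT2-GFP strain pooled with four other GFP strains with rapamycin as positive control; median GFP fluorescence per well over plate mean of DMSO wells so 100% = DMSO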); settings: 3 h, at 10 µM, stronger effect = higher value
[4] = modulators of LAP4-GFP expression in yeast, primary screen, S. cerevisiae, multiplex flow cytometry (AID 1873;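 active = GFP signal, as percent of the solvent control, above the screen mean plus 3 SD, about 149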); settings: 3 h, at 10 µM, stronger effect = higher value
[5] = modulators of AGP1-GFP expression in yeast TOR pathway, primary screen, cell-based, multiplex flow cytometry, S. cerevisiae (AID 1887;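 active = GFP signal above the screen-wide mean plus 3 SD, that is over about 124.5% of the solvent control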;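 also: AGP1-GFP fusion strain of S. cerevisiae within a five-strain barcoded multiplex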); settings: 3 h, at 10 µM, stronger effect = higher value
[6] = inhibitors of CD8+ T cell-vesicle binding, pilot screen, LFA-1/ICAM-1 modulator project, MLPCN validation set, flow cytometry (AID 2523;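 active = response below a set limit, under 55% cells CD8-positive and vesicle-bound, and CD8 cells' 90th-percentile brightness under 279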;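 as to vesicle binding response: mean PE anti-B7-1 fluorescence of CD8+ cells relative to row control; 100% = QL9-loaded vesicles with DMSO vehicle in the same plate row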); settings: 2C mouse CD8+ T cells, at 7 µM, stronger effect = lower value; double positive events: measured here: CD8+/vesicle+ event percentage
[7] = target: Integrin beta-1 (Homo sapiens) + Integrin alpha-4 (Homo sapiens) (UniProt P13612+P05556); test: inhibition of HUTS-21 binding to VLA-4, pilot screen, VLA-4 allosteric modulator project, U937 cells, HUTS-21 mAb, flow cytometry, validation set (AID 2674;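 active = inhibition above 50%, about 3 SD of the validation set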;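 also: antibody binding induced by the VLA-4 ligand LDV present at three times its Kd; 0% = LDV ligand with antibody and no compound and 100% = antibody without LDV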); settings: HUTS-21 LIBS mAb binding, at 6.7 µM, stronger effect = higher value
[8] = superoxide lowering in aged yeast cells, pilot screen, validation compound set (AID 2706;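 active = superoxide response below 65% of plate, a cut near 3 SD across the whole screen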;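 also: yeast exposed to compound for one week at 30 degrees C before staining; 100% = mean of all compound wells on the same plate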); settings: S. cerevisiae aging, superoxide DHE fluorescence; at 10 µM; stronger effect = lower value
[9] = target: Beta-adrenergic receptor kinase 1 (Homo sapiens) (UniProt P25098); test: GRK2 binders displacing RNA aptamer, biochemical, validation, human GRK2, bead flow cytometry (AID 488806;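 active = aptamer binding inhibition above 30%, about 3 SD of noise from non-fluorescent compounds; inactive = inhibition at or below 30%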); settings: bead-bound GRK2, FAM-aptamer displacement, at 10 µM, stronger effect = higher value
[10] = target: Beta-2 adrenergic receptor (Homo sapiens) (UniProt P07550); test: beta2AR agonists driving receptor internalization, pilot screen, cell-based, FAP fluorogen, flow cytometry, validation set (AID 504459;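 active = percent response above 42, roughly 3 SD of non-fluorescent test compounds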;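 also: agonist-driven loss of surface beta2AR via internalization measured by FAP dye flow cytometry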); settings: Am2.2-beta2AR cells, FAP surface receptor flow cytometry; at 10 µM; stronger effect = higher value
[11] = target: AP-2 complex subunit beta (Homo sapiens) (UniProt P63010); test: inhibitors of arrestin peptide binding to AP2, pilot screen, biochemical, validation set, GST-AP2 beads, flow cytometry (AID 504541;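 active = inhibition above 54%, about 3 SD of non-fluorescent compounds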;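 also: AP2 carries R879A mutation and is captured from E. coli lysate; bead-bound FITC arrestin peptide fluorescence measuring arrestin peptide binding to AP2; 0% = DMSO wells and 100% = excess unlabeled arrestin peptide control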); settings: FITC arrestin peptide, at 10 µM, stronger effect = higher value
[12] = yeast V-ATPase proton transport modulators, S. cerevisiae, pHLuorin, HTS validation (AID 504600; in the data active = response above about 15%;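 also: plate controls were DMSO for no effect and reference compound for full effect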); settings: S. cerevisiae pHLuorin cytosolic pH, at 10 µM, stronger effect = higher value
[13] = test system: anti-desmoglein-3 scFv antibody binding to human DSG3; test: inhibitors of anti-DSG3 scFv binding to DSG3, pilot screen, biochemical, validation compound set, bead-based, flow cytometry (AID 588368;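 active = binding below the plate cutoff, the plate median minus 3 SD, with a reading above zero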;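 also: signal is the median channel fluorescence of bead-bound GFP antibody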); settings: Protein G beads, DSG3-Fc, scFv-GFP binding, at 10 µM, stronger effect = lower value
[14] = test system: Botulinum neurotoxin type F light chain protease (Clostridium botulinum); test: Botulinum neurotoxin type F light chain protease inhibition, multiplex microsphere flow cytometry, validation set (AID 588459); settings: multiplex microsphere protease substrate cleavage assay, at 10 µM, stronger effect = higher value
[15] = target: Botulinum neurotoxin type A (Clostridium botulinum) (UniProt P0DPI0); test: BoNT/A light chain protease inhibitors, biochemical, multiplex microsphere flow cytometry, validation set (AID 588460); settings: at 10 µM, stronger effect = higher value
[16] = target: Lethal factor (Bacillus anthracis) (UniProt P15917); test: Lethal factor protease inhibitors, Bacillus anthracis, multiplex microsphere cleavage assay, validation set (AID 588461); settings: flow cytometry, at 10 µM, stronger effect = higher value
[17] = inhibitors of fungal efflux pumps CDR1, CDR2, MDR1, pilot screen, validation compound set, multiplex, phenotypic (AID 588506;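 active = efflux inhibition above 0.42, the validation set average plus 4 SD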;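 also: Nile Red retained in cells so higher fluorescence means more efflux inhibition; 0 = negative control wells and 1 = enniatin B 25 µM full block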); settings: S. cerevisiae pump-expressing triplex, Nile Red efflux flow cytometry; at 10 µM; stronger effect = higher value
[18] = target: ATP-binding cassette sub-family B member 6 (Homo sapiens) (UniProt Q9NP58); test: ABCB6 transporter inhibitors, pilot screen, K562-ABCB6 cells, flow cytometry, validation set (AID 588550;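 active = inhibition above the screen-wide mean plus 3 SD, about 51%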;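 also: 0% = DMSO wells and 100% = benzethonium chloride 70 µM positive control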); settings: K562-ABCB6 porphyrin accumulation, 1 h, at 10 µM, stronger effect = higher value
[19] = promoters of myeloid differentiation in arrested cells, primary screen, cell-based, GFP/MAC1 double positive, flow cytometry, validation set (AID 588685;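 active = differentiation response of at least 50%, scaled between solvent and reference control, from cells with both markers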;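 also: compound exposure lasts four days before antibody staining and flow analysis; 0% = DMSO wells and 100% = 5 µM fulvestrant positive control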); settings: ER-HoxA9 marrow cells, stronger effect = higher value

Structure (SMILES) | percent of DMSO control GFP [1] | GFP response vs DMSO [2] | percent response of DMSO control [3] | GFP response vs DMSO [4] | GFP response, % of DMSO [5] | double positive events [6] [%] | vesicle binding response [6] | inhibition [7] | superoxide response (% of plate) [8] | aptamer binding inhibition [9] | response [10] | inhibition [11] | response [12] | binding (% of control) [13] | inhibition [14] | inhibition [15] | inhibition [16] | efflux inhibition (fraction of control) [17] | inhibition [18] | differentiation response [19]
Nc1ccncc1 | 97.9% (inactive) | 119% (inactive) | 111% (inactive) | 77.6% (inactive) | 99.6% (inactive) | 61 | 218% (inactive) | -0.33% (inactive) | 94.5% (inactive) | 1% (inactive) | -11.6% (inactive) | -14.8% (inactive) | -2.33% (inactive) | 108% (inactive) | 2.4% (inactive) | -0.4% (inactive) | -3% (inactive) | -0.02 (inactive) | 13% (inactive) | 4.09% (inactive)
CN1C2CCC1CC(OC(=O)CCN1CCCC1)C2 (stereo not given) | 105% (inactive) | 105% (inactive) | 107% (inactive) | 115% (inactive) | 113% (inactive) | 61.6 | 194% (inactive) | 8.25% (inactive) | 98.4% (inactive) | 4% (inactive) | -8.97% (inactive) | 33.9% (inactive) | -1.35% (inactive) | 107% (inactive) | 3.2% (inactive) | 1.3% (inactive) | 1.5% (inactive) | 0.08 (inactive) | 0% (inactive) | -0.06% (inactive)
OC1CCCCC1N1CCC(c2ccccc2)CC1 (stereo not given) | 92.8% (inactive) | 133% (inactive) | 91.3% (inactive) | 70.4% (inactive) | 89.4% (inactive) | 62.4 | 171% (inactive) | 5.49% (inactive) | 110% (inactive) | 3% (inactive) | -8.3% (inactive) | -5.17% (inactive) | 2.23% (inactive) | 127% (inactive) | 8.9% (inactive) | -1% (inactive) | 6.3% (inactive) | 0.52 (active) | 15% (inactive) | -1.64% (inactive)
CCOc1ccc(N2C(=O)NC(=O)/C(=C\c3cc(OC)c(OC)cc3[N+](=O)[O-])C2=O)cc1 | 102% (inactive) | 97.7% (inactive) | 109% (inactive) | 89.3% (inactive) | 103% (inactive) | 60.3 | 144% (inactive) | -7.79% (inactive) | 107% (inactive) | 0% (inactive) | 7.81% (inactive) | 7.81% (inactive) | -4.04% (inactive) | 97.9% (inactive) | -3.1% (inactive) | -0.2% (inactive) | 4.2% (inactive) | -0.15 (inactive) | -11% (inactive) | 17.4% (inactive)
Cn1c(O)c(C=NCCc2c[nH]c3ccccc23)c(=O)n(C)c1=O | 100% (inactive) | 111% (inactive) | 97.7% (inactive) | 120% (inactive) | 110% (inactive) | 76.2 | 17400% (inactive) | 5.03% (inactive) | 106% (inactive) | 5% (inactive) | -8.95% (inactive) | -3.21% (inactive) | 3.13% (inactive) | 96.8% (inactive) | -1.3% (inactive) | 1.4% (inactive) | -1.6% (inactive) | -0.06 (inactive) | 6% (inactive) | -23.2% (inactive)
COP(=O)(OC)C(O)C(Cl)(Cl)Cl (stereo not given) | 103% (inactive) | 98.3% (inactive) | 102% (inactive) | 99.9% (inactive) | 102% (inactive) | 62.8 | 230% (inactive) | 9.92% (inactive) | 94.8% (inactive) | 3% (inactive) | -7.88% (inactive) | -9.07% (inactive) | 0.81% (inactive) | 97.9% (inactive) | -1% (inactive) | -0.6% (inactive) | -2.9% (inactive) | -0.17 (inactive) | -2% (inactive) | 12.9% (inactive)
CC(=O)OC1C2CCC1C(N1CCCC1)CC2 (stereo not given) | 98.7% (inactive) | 106% (inactive) | 97.7% (inactive) | 104% (inactive) | 115% (inactive) | 67.3 | 162% (inactive) | 9.1% (inactive) | 91.4% (inactive) | 0% (inactive) | -10.9% (inactive) | -16% (inactive) | -1.91% (inactive) | 103% (inactive) | -2.3% (inactive) | -0.8% (inactive) | -5.2% (inactive) | -0.04 (inactive) | 3% (inactive) | -12.9% (inactive)
CC(C)(C)C(O)C(Oc1ccc(Cl)cc1)n1cncn1 (stereo not given) | 105% (inactive) | 107% (inactive) | 106% (inactive) | 121% (inactive) | 115% (inactive) | 62 | 218% (inactive) | 1.44% (inactive) | 277% (inactive) | 2% (inactive) | -29.1% (inactive) | 7.17% (inactive) | -0.61% (inactive) | 100% (inactive) | -0.4% (inactive) | 0% (inactive) | -4.4% (inactive) | -0.04 (inactive) | 4% (inactive) | 6.83% (inactive)
